Compounds without any hit were thinned out: in the full panel of roughly 83,000, 20% have a hit.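 Compound tested at a single concentration for 48 hours in 96-well plates; a percent growth value below 10 was scored as active.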 The source made the active and inactive calls.

The first experiment concerns HCT-116 colon. The experiment is described as follows: NCI-60 one-dose screen, 48 h (100 = growth as untreated, 0 = no growth, -100 = all killed). Particulars: 10 µM unless noted.
Consider `CCN1C(=O)N(CC)C2C1NN=c1s/c(=C\c3cc4ccccc4[nH]3)c(=O)n12` (stereo not drawn), for which the growth is 9.85% (active).
The same measure, in the same setting: to `CCN(CC)CCCNCc1cc(-c2ccccc2)nc2cc(Cl)ccc12` belongs -16.5% (active); to `CC[C@H](CC[C@@H](C)[C@H]1CC[C@H]2[C@@H]3CC[C@@H]4CC(=O)/C(=C\c5ccncc5)C[C@]4(C)[C@H]3CC[C@]12C)C(C)C`, 103% (inactive).
For `CCN(CC)c1ccc(/C=N\NC(=O)c2cccc(Nc3ccnc(C(F)(F)F)c3)c2)c(O)c1`, the growth was 26.5% (inactive).
On the same count and under the same terms, the same measure for `Cc1cscc(C)c1=S`: 61.2% (inactive); for `COC(=O)/C=C1/SC(=Nc2cccc(Cl)c2)N(CCc2c[nH]c3ccc(O)cc23)C1=O`: -33% (active).
The same measure, in the same setting: the same measure for `O=C(CCCCCCCCC(=O)N/N=C\c1cc(Cl)ccc1O)N/N=C\c1cc(Cl)ccc1O`: 22.7% (inactive); for `COc1ccc(/C=C/C(=O)c2cc3c(N)c(C(=O)Nc4ccc(OC)cc4)sc3nc2C)cc1`: 16.6% (inactive); for `CCCCCCOC(=O)CC1=C(C)/C(=C/c2[nH]c(-c3ccc[nH]3)cc2OC)N=C1C`: -79% (active).
For `Cc1ccc(O)c(NC(=O)c2ccc(CNc3ccnc(C(F)(F)F)c3)cc2)c1`, the growth is 66.4% (inactive).
For the compound `O=C1/C(=C/c2ccc(Br)cc2)COc2ccc(O)c(O)c21`, the growth was -15.9% (active).
Turning to `O=C(/C=C/C12c3ccccc3C(c3ccccc31)C1C(=O)NC(=O)C12)c1ccc(F)cc1` (stereo not drawn), the growth was -18.6% (active).
In the case of `Cc1ccc(C)c2c1C(O)(C#Cc1ccccc1)c1ccccc1C2(O)C#Cc1ccccc1` (stereo not drawn), the growth was 43.3% (inactive).
As to `C(/C=C/c1ccccc1)=Nc1ccc(CCc2ccc(N=C/C=C/c3ccccc3)cc2)cc1`, the growth was 54.1% (inactive).
`O=C(Cn1nnc2ccccc21)Nc1ccc(-c2nc3ccccc3s2)cc1`: the growth was 97.4% (inactive).
As for `CCCCCCCC/C=C\CCCCCCCCOc1ccc(CC(=O)NCC[N+](C)(C)C)cc1`, the growth was 68.2% (inactive).
The same measure, in the same setting: the same measure for `COc1cc(/C=C2\CN(S(=O)(=O)c3ccc(C)cc3)C/C(=C\c3cc(CN4CCCCC4)c(O)c(OC)c3)C2=O)cc(CN2CCCCC2)c1O`: -70.6% (active).
Take `Cc1ncc(C(=O)Nc2ccc(CN3CCN(C)CC3)c(C(F)(F)F)c2)cc1C#Cc1cnc(N)c2ccncc12`: the growth was -87.6% (active).
As to `COc1cc(C2=NN(C(C)=O)C(c3ccc(N(C)C)cc3)C2)cc(OC)c1OC` (stereo not drawn), the growth is 86.9% (inactive).
As for `COC1=CC(c2ccc[nH]2)=N/C1=C\c1[nH]c(C)c(CC(=O)OCc2ccccc2)c1C`, the growth is -35% (active).
On the same count and under the same terms, to `CCOC(=O)CSc1nc2sc3c(c2c(=O)n1-c1ccc([N+](=O)[O-])cc1)CCCCC3` belongs 51.3% (inactive); to `CN(C)c1ccc(C(=NO)c2ccc(N(C)C)cc2)cc1`, 18.5% (inactive).
As for `Cc1ccc(C(=O)c2ccc(CC(=O)N/N=C/c3ccc(O)cc3O)n2C)cc1`, the growth is 34.9% (inactive).
As for `N#C/C(=C\c1ccc(Br)cc1)c1cc2ccccc2[nH]1`, the growth was 84.7% (inactive).
Turning to `COc1ccc(-c2cn(-c3ccc(Cl)cc3)c(SCC(=O)c3ccc([N+](=O)[O-])cc3)n2)cc1`, the growth is 74.6% (inactive).
`COc1ccc(Cc2nnc(Nc3nc4ccccc4s3)s2)cc1`: the growth is 104% (inactive).
Take `CCOC(=O)c1ccc2c(c1)c1c(C)c3ccncc3c(C)c1n2C`: the growth was 0.263% (active).
Take `Cc1nc2sc(C(=O)Nc3cccc(Cl)c3)c(N)c2cc1C(O)c1ccccc1` (stereo not drawn): the growth was 13.9% (inactive).
For the compound `COc1ccc(C2CC(c3ccc(Nc4nc(Nc5ccc(F)cc5)nc(Nc5ccc(F)cc5)n4)cc3)=NN2C(C)=O)cc1` (stereo not drawn), the growth was 93.5% (inactive).
Still for that read-out and setting: to `N#Cc1c(NC(=O)c2cccs2)[n+]([O-])c2ccc(Cl)cc2[n+]1[O-]` belongs 79.8% (inactive); to `CC(C)(C)c1cc(C=Nc2cccc(C(F)(F)F)c2)c(O)c(C(C)(C)C)c1`, 94.1% (inactive).
Still for that read-out and setting: to `N=c1sc(Cc2cc(Cl)ccc2Cl)cn1CC(=O)c1ccccc1` belongs 26.1% (inactive).
On to `COc1ccc(Nc2ncc(C(N)=O)c(NCCCNC(=O)C3CCC3)n2)cc1`, for which the growth is 54% (inactive).
`Cc1nn(-c2ccccc2)c(/N=C/N(C)C)c1/C=C/C(=O)c1ccc(Cl)cc1`: the growth was 74.7% (inactive).
Regarding `COc1ccc2cc(-c3ccc(-c4ccc(C(=N)N)s4)s3)ccc2c1`, the growth was -29.5% (active).
For `O=C1c2cccnc2C(=O)c2c1c(C(=O)OCCCN1CCCCC1)c1ccccn21`, the growth was -20.3% (active).
Regarding `O[C@@H](c1cc(C(F)(F)F)nc2c(C(F)(F)F)cccc12)[C@H]1CCCCN1`, the growth was 36.1% (inactive).
On the same count and under the same terms, the same measure for `Cc1[nH]c(/C=C/C(=O)c2ccc(C(F)(F)F)c(F)c2)c(C)c1C(=O)NCC(C)C`: 96.7% (inactive); for `CCCCCCCCn1ccc2cc(NC(=O)Cn3cc(CN4CCCCCC4)nn3)ccc21`: -77.3% (active).

The test system of the next experiment is HCC-2998 colon. The experiment is described as above. Particulars: 10 µM unless noted.
On to `CCN1C(=O)N(CC)C2C1NN=c1s/c(=C\c3cc4ccccc4[nH]3)c(=O)n12` (stereo not drawn), for which the growth is 10.3% (inactive).
On the same count and under the same terms, to `CCN(CC)CCCNCc1cc(-c2ccccc2)nc2cc(Cl)ccc12` belongs -29.1% (active); to `CC[C@H](CC[C@@H](C)[C@H]1CC[C@H]2[C@@H]3CC[C@@H]4CC(=O)/C(=C\c5ccncc5)C[C@]4(C)[C@H]3CC[C@]12C)C(C)C`, 104% (inactive).
Consider `CCN(CC)c1ccc(/C=N\NC(=O)c2cccc(Nc3ccnc(C(F)(F)F)c3)c2)c(O)c1`, for which the growth is 60.1% (inactive).
With `Cc1cscc(C)c1=S`, the growth is 103% (inactive).
The same measure, in the same setting: to `COC(=O)/C=C1/SC(=Nc2cccc(Cl)c2)N(CCc2c[nH]c3ccc(O)cc23)C1=O` belongs 2.25% (active).
As to `O=C(CCCCCCCCC(=O)N/N=C\c1cc(Cl)ccc1O)N/N=C\c1cc(Cl)ccc1O`, the growth was 39% (inactive).
On to `COc1ccc(/C=C/C(=O)c2cc3c(N)c(C(=O)Nc4ccc(OC)cc4)sc3nc2C)cc1`, for which the growth is 15.9% (inactive).
As for `CCCCCCOC(=O)CC1=C(C)/C(=C/c2[nH]c(-c3ccc[nH]3)cc2OC)N=C1C`, the growth is -47.5% (active).
For the compound `Cc1ccc(O)c(NC(=O)c2ccc(CNc3ccnc(C(F)(F)F)c3)cc2)c1`, the growth is 27.7% (inactive).
Regarding `O=C1/C(=C/c2ccc(Br)cc2)COc2ccc(O)c(O)c21`, the growth was -66.3% (active).
The same measure, in the same setting: the same measure for `O=C(/C=C/C12c3ccccc3C(c3ccccc31)C1C(=O)NC(=O)C12)c1ccc(F)cc1` (stereo not drawn): 10.9% (inactive); for `Cc1ccc(C)c2c1C(O)(C#Cc1ccccc1)c1ccccc1C2(O)C#Cc1ccccc1` (stereo not drawn): 87.4% (inactive); for `C(/C=C/c1ccccc1)=Nc1ccc(CCc2ccc(N=C/C=C/c3ccccc3)cc2)cc1`: 108% (inactive).
Take `O=C(Cn1nnc2ccccc21)Nc1ccc(-c2nc3ccccc3s2)cc1`: the growth was 93.7% (inactive).
As for `CCCCCCCC/C=C\CCCCCCCCOc1ccc(CC(=O)NCC[N+](C)(C)C)cc1`, the growth was 43.1% (inactive).
Regarding `COc1cc(/C=C2\CN(S(=O)(=O)c3ccc(C)cc3)C/C(=C\c3cc(CN4CCCCC4)c(O)c(OC)c3)C2=O)cc(CN2CCCCC2)c1O`, the growth is -87.2% (active).
In the case of `Cc1ncc(C(=O)Nc2ccc(CN3CCN(C)CC3)c(C(F)(F)F)c2)cc1C#Cc1cnc(N)c2ccncc12`, the growth was -89.3% (active).
On the same count and under the same terms, the same measure for `COc1cc(C2=NN(C(C)=O)C(c3ccc(N(C)C)cc3)C2)cc(OC)c1OC` (stereo not drawn): 102% (inactive).
As to `COC1=CC(c2ccc[nH]2)=N/C1=C\c1[nH]c(C)c(CC(=O)OCc2ccccc2)c1C`, the growth was 13.4% (inactive).
Regarding `CCOC(=O)CSc1nc2sc3c(c2c(=O)n1-c1ccc([N+](=O)[O-])cc1)CCCCC3`, the growth was 82% (inactive).
On to `CN(C)c1ccc(C(=NO)c2ccc(N(C)C)cc2)cc1`, for which the growth is 58.6% (inactive).
Consider `Cc1ccc(C(=O)c2ccc(CC(=O)N/N=C/c3ccc(O)cc3O)n2C)cc1`, for which the growth was 59.6% (inactive).
In the case of `N#C/C(=C\c1ccc(Br)cc1)c1cc2ccccc2[nH]1`, the growth was 101% (inactive).
With `COc1ccc(-c2cn(-c3ccc(Cl)cc3)c(SCC(=O)c3ccc([N+](=O)[O-])cc3)n2)cc1`, the growth is 103% (inactive).
As to `COc1ccc(Cc2nnc(Nc3nc4ccccc4s3)s2)cc1`, the growth is 103% (inactive).
As for `CCOC(=O)c1ccc2c(c1)c1c(C)c3ccncc3c(C)c1n2C`, the growth is 4.25% (active).
Turning to `Cc1nc2sc(C(=O)Nc3cccc(Cl)c3)c(N)c2cc1C(O)c1ccccc1` (stereo not drawn), the growth was 17.8% (inactive).
Consider `COc1ccc(C2CC(c3ccc(Nc4nc(Nc5ccc(F)cc5)nc(Nc5ccc(F)cc5)n4)cc3)=NN2C(C)=O)cc1` (stereo not drawn), for which the growth was 37.6% (inactive).
Turning to `N#Cc1c(NC(=O)c2cccs2)[n+]([O-])c2ccc(Cl)cc2[n+]1[O-]`, the growth was 111% (inactive).
For the compound `CC(C)(C)c1cc(C=Nc2cccc(C(F)(F)F)c2)c(O)c(C(C)(C)C)c1`, the growth is 108% (inactive).
On the same count and under the same terms, the same measure for `N=c1sc(Cc2cc(Cl)ccc2Cl)cn1CC(=O)c1ccccc1`: 31.6% (inactive); for `COc1ccc(Nc2ncc(C(N)=O)c(NCCCNC(=O)C3CCC3)n2)cc1`: 98.5% (inactive); for `Cc1nn(-c2ccccc2)c(/N=C/N(C)C)c1/C=C/C(=O)c1ccc(Cl)cc1`: 101% (inactive).
On to `COc1ccc2cc(-c3ccc(-c4ccc(C(=N)N)s4)s3)ccc2c1`, for which the growth was -58.1% (active).
`O=C1c2cccnc2C(=O)c2c1c(C(=O)OCCCN1CCCCC1)c1ccccn21`: the growth was -35.7% (active).
For the compound `O[C@@H](c1cc(C(F)(F)F)nc2c(C(F)(F)F)cccc12)[C@H]1CCCCN1`, the growth was 80.5% (inactive).
Same read-out and setting: the same measure for `Cc1[nH]c(/C=C/C(=O)c2ccc(C(F)(F)F)c(F)c2)c(C)c1C(=O)NCC(C)C`: 98.9% (inactive); for `CCCCCCCCn1ccc2cc(NC(=O)Cn3cc(CN4CCCCCC4)nn3)ccc21`: -80.9% (active).

The values are drawn from PubChem BioAssay (NCI).
